Screens as filed in PubChem BioAssay.
TIM10 inh: TIM10 yeast growth inhibition; AID 463195; actives 1.4% (n = 330,000); inhibition, % at 10 µM; S. cerevisiae TIM10 strain growth, BacTiter-Glo luminescence, 24 h;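 active = inhibition of 40% or more at the single tested concentration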;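 also: wild-type TIM10 isogenic control strain grown at permissive 25 °C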
tim10-1 inh: tim10-1 yeast growth inhibition; S. cerevisiae tim10-1 ts strain growth, BacTiter-Glo, 24 h; inhibition, % at 20 µM; actives 2.2% (n = 330,000); AID 463190;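 active = inhibition of at least 40%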;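 also: mutant grown at 25 °C; 0% = DMSO wells with yeast and 100% = wells holding no yeast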
PfHsp90 set2: reduces growth (ATP signal) of yeast expressing P. falciparum Hsp90; inhibition, % at 9.4 µM; S. cerevisiae expressing PfHsp90, BacTiter-Glo ATP, 48 h; yeast lacking PDR1 and PDR3 efflux regulators; actives 0.32% (n = 310,000);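 active = every replicate shows inhibition above about 80%, whatever the replicate mean, limit read from the data; inconclusive = mean inhibition reaches the set limit but some replicate falls short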;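 also: 0% = DMSO neutral controls and 100% = 20 µM radicicol positive controls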
NALP3 yeast inh: NALP3 inhibition in yeast. Yeast reconstituted NLRP3/ASC/caspase-1, beta-gal luminescence, 24 h. AID 2825. actives 0.39% (n = 330,000). inhibition, % at 10 µM;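 active = inhibition of 50% or more; inactive = inhibition below 50%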;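 also: plate controls were induced DMSO wells for no effect and uninduced yeast grown without galactose for full effect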
tim23-1 inh: tim23-1 yeast growth inhibition | S. cerevisiae tim23-1 growth, BacTiter-Glo luminescence, 24 h | inhibition, % at 20 µM | actives 1.3% (n = 330,000);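 active = growth inhibition of the mutant yeast at or above 50%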;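 also: temperature-sensitive mutant grown at 25 °C; plate controls were DMSO-treated mutant yeast for no effect and medium wells lacking yeast for full effect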
TIM10 conf: confirmation of TIM10 yeast growth inhibitors | shares compounds with TIM10 inh | inhibition, % at 10 µM | AID 463215 | S. cerevisiae tim10 strain growth, BacTiter-Glo luminescence, 24 h | actives 63% (n = 4,600);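 active = inhibition of yeast growth at or above a set limit in either of two replicates at 10 µM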;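 also: this counterscreen used the strain with wild-type TIM10; 0% = yeast with DMSO and 100% = medium wells lacking yeast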
* marks the source's active call; other numbers are inactive results; ? = inconclusive; · = no result given; ! = not active in a repeat. This is a sample that favours compounds with a hit; in the whole collection about 3.7% have one here.

SMILES | TIM10 inh | tim10-1 inh | PfHsp90 set2 | NALP3 yeast inh | tim23-1 inh | TIM10 conf
CN(C(=O)CSc1nnc2n1CCCCC2)C1(C#N)CCCCC1 | -2 | -14 | 30 | 5 | -2 | ·
O=C(CSc1nnc(-c2cccs2)n1CC1CCCO1)c1cc2ccccc2o1 (stereo not drawn) | 41* | 31 | ? | 3 | 19 | -26
Cc1ccc(NS(=O)(=O)c2ccc(NC(=O)c3ccc(Br)o3)cc2)c(C)c1 | 42* | 26 | · | 13 | 17 | 2
O=C(C1CCCN(S(=O)(=O)c2ccc(Cl)cc2)C1)N(Cc1cccs1)C1CC1 (stereo not drawn) | 43* | 36 | 8 | -2 | 37 | -4
CNC(=S)Nc1ccc(N2CCCC2)c(S(=O)(=O)Nc2ccc(OC)cc2)c1 | 7 | 0 | -19 | -1 | 2 | ·
CCNC(=S)NNC(=O)c1cccn(Cc2ccc(Cl)cc2Cl)c1=O | -8 | 31 | · | 8 | 4 | ·
CC(=O)Oc1oc(-c2ccccc2)nc1C=Nc1ccc(N(C)C)cc1 | 45* | 29 | -3 | 14 | 47 | 22
Cc1cc2oc(C(=O)N(Cc3ccc(N(C)C)cc3)CC3CCCO3)c(C)c2cc1C (stereo not drawn) | 27 | 25 | -19 | 4 | 33 | ·
COc1ccc(NC(=O)c2ccc(NC(=O)c3nc4nc(C)cc(C)n4n3)cc2)cc1 | 42* | 2 | 13 | -18 | 3 | 26
CCC1=C(OC(=O)N(CC)CC)N2C(=O)OC(=NCCc3c[nH]c4ccccc34)[C@]2(Cc2ccccc2)[C@H]2C1=CC[C@H]1C(=O)NC(=O)[C@H]12 | -3 | 10 | -34 | 8 | 22 | ·
COc1ccc(N2CCN(C(=O)c3ccc(Oc4ccc(C(F)(F)F)cn4)cc3)CC2)cc1 | 44* | 24 | 4 | 7 | 26 | 41*
COc1ccc2cc3[n+](cc2c1OC)CCc1cc2c(cc1-3)OCO2 | 51*! | 39 | -3 | 24 | 12 | 30
Cc1cc(N/N=C/c2cccc(Cl)c2)nc(NCc2ccccc2)n1 | -12 | 30 | 2 | 17 | 21 | ·
CCOC(=O)C1=C(N)Oc2ccc3ccccc3c2C1c1cccnc1 (stereo not drawn) | 46* | 27 | -4 | -2 | 11 | -6
NCCCCCc1nnc(SCc2ccc(Cl)cc2Cl)o1 | 5 | 18 | · | 31 | -2 | ·
O=C(COc1ccc(-c2nnc(N3CCCCC3)c3ccccc23)cc1)N1CCCCC1 | 42* | 37 | -3 | -9 | 41 | 31
CC(=O)c1cccc(NC(=O)COc2ccccc2C(=O)c2cc(C#N)c(=O)n(C3CCCCC3)c2)c1 | -3 | 26 | 4 | 6 | 12 | ·
CNC(=S)NN=C(C)CCCC(C)=NNC(=S)NC | · | · | -20 | · | · | ·
CC1(C)Cc2c(C#N)c(N3CCN(C(=O)c4ccco4)CC3)nc(Cc3ccccc3)c2CO1 | 42* | 28 | -7 | 16 | 18 | 5
O=C(NC12CC3CC(CC(C3)C1)C2)N(Cc1ccccc1)Cc1ccncc1 | 44* | 30 | · | 3 | 37 | 32*
CC(=O)Nc1cccc(-c2nc3ccc(NC(C)=O)cc3s2)c1 | 5 | 4 | · | 13 | 4 | ·
COc1ccc(NC(=S)NCCC(c2ccccc2)c2ccccc2)c(OC)c1 | 45* | 23 | -16 | 7 | 13 | 31*
Cc1nc([N+](=O)[O-])cn1CC(=O)Nc1ccc(F)c(Cl)c1 | 0 | -7 | -5 | 8 | -2 | ·
COc1cc(N/C(N)=N/c2nc(C)cc(C)n2)c(OC)cc1Cl | 1 | 9 | 5 | 4 | -1 | ·
CCOc1ccc(C(=O)NCC(=O)OCc2nnc(-c3ccccc3)o2)cc1OCC | 50* | -10 | 0 | 18 | 1 | -15
SMILES | TIM10 inh | tim10-1 inh | PfHsp90 set2 | NALP3 yeast inh | tim23-1 inh | TIM10 conf
COc1ccc(C(=O)CSc2nc(-c3ccccn3)nc(C)c2Cl)cc1 | 37 | 31 | 0 | 18 | 47 | ·
COC(=O)c1c(-c2cccnc2)csc1NC(=O)c1ccc2c(c1)OCO2 | -15 | 1 | -15 | 5 | 20 | ·
Cc1cccc(-c2nc(=S)c3c(o2)CCCC3)c1 | 44* | 24 | · | -5 | 35 | 33*
Cc1ccc(CN2C(=O)C(C)(C)Oc3ccc(C(=O)N4CCCCC4)cc32)cc1 | 45* | 23 | 34 | -1 | 9 | 4
CCOC(=O)c1c(N)sc2c(OCC)c(Br)ccc12 | 41* | 30 | 25 | 24 | 47 | 23
CCSc1ncc(/C=N/Nc2ccccc2)n1C | -24 | -4 | -14 | 35 | 15 | ·
C=CCn1c(-c2ccc(OC)cc2)nc2nc3ccccc3nc21 | 14 | 17 | -100 | 19 | 32 | ·
Cc1ccc(NC(=O)C/C(N)=N/OC(=O)Nc2cccc(C)c2)cc1 | 42* | 40 | -8 | -2 | 16 | 28
Cc1c(Cl)cccc1NC(=S)NCCC(c1ccccc1)c1ccccc1 | 50* | 37 | -5 | 15 | 4 | 20
O=C(NC(=S)Nc1ccc(S(=O)(=O)NC2CCCCC2)cc1)c1cccs1 | 41* | 31 | -61 | -25 | 36 | 38*
CC(=O)c1ccc2c(c1)N(CCCN1CCC(CCO)CC1)c1ccccc1S2 | 9 | -11 | -4 | 12 | -32 | ·
Cc1cccc(NC(=S)N/N=C/c2cccn2Cc2ccc(F)cc2)c1 | 53* | 35 | 10 | 29 | 19 | 49*
O=C(c1ccc(Cn2c(=S)[nH]c3ccccc3c2=O)cc1)N1CCN(c2ccccn2)CC1 | 73* | 20 | · | 14 | 30 | 4
CC1=C(C(N)=O)C(c2cccs2)n2ncnc2N1 (stereo not drawn) | -14 | 7 | 16 | -5 | 14 | ·
Fc1c(F)c(F)c(SCn2cc(Br)cn2)c(F)c1F | 1 | 1 | 43 | 2 | 9 | ·
CN(C)c1ccc(/C=C/C(=O)c2ccc3c(c2)OCCO3)cc1[N+](=O)[O-] | 43* | 36 | -2 | 23 | 41 | 25
Cc1ccc(-c2nn(-c3ccccc3)cc2C(N)=O)o1 | 17 | 0 | 34 | 26 | -13 | ·
O=C(NC(=S)NC12CC3CC(CC(C3)C1)C2)c1ccc(F)cc1 | 44* | 20 | · | 39 | 47 | 48*
CC(C)(C)c1cc(NC(=O)Nc2ccc(Br)cc2Cl)no1 | 42* | 29 | 16 | 11 | 30 | 41*
N#CC1(NC(=O)CSc2nnc3n2CCCCC3)CCCCC1 | 81* | -3 | 9 | 13 | -5 | 7
CCCn1c2c(c(O)c(C(=O)Nc3ncccc3C)c1=O)CCCC2 | 45* | 25 | 0 | -9 | 49 | 8
O=[N+]([O-])c1cccc(S(=O)(=O)N2CCCCC2c2cccnc2)c1 (stereo not drawn) | 15 | 26 | 9 | 5 | 28 | ·
NC(=S)N/N=C/c1coc2ccc(O)cc2c1=O | 4 | 2 | 17 | 4 | -14 | ·
COc1ccc(C/C(N)=N/OC(=O)Cc2ccccc2)cc1 | 52* | 36 | · | 11 | 30 | 28
COCCN1C(=O)N[C@@H](c2cccs2)C(C(C)=O)=C1C | 5 | 13 | -3 | 17 | 0 | ·
Cc1ccc(NC(=S)NNC(=S)Nc2cccc(C(F)(F)F)c2)cc1 | 53* | 29 | -17 | 19 | 39 | 48*
O=C(Oc1cc2oc(=O)c3c(c2cc1Cl)CCCC3)c1ccco1 | 51* | 37 | -6 | 30 | 13 | 32*
